This is part of a sample that, as a whole, favours compounds with a hit. Of some 83,000 tested, about 20% had one in any assay.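 In brief: 96-well plates, 48 h treatment, single concentration, percent growth endpoint.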 Values without a mark were called inactive. The source made the active and inactive calls. Rule for the calls: active = growth percent below 10; inactive = the rest.

Holding throughout (test): NCI-60 one-dose screen, 48 h (100 = growth as untreated, 0 = no growth, -100 = all killed)
Holding throughout (details): 10 µM unless noted

For assay [1], the system named is HCT-15 colon.
Assay [2] has as its system HT29 colon.
Assay [3] concerns SNB-75 CNS.
Assay [4] relates to SNB-19 CNS.
For assay [5], the system named is U251 CNS.
Assay [6] has as its system PC-3 prostate.
In assay [7] the test system is SK-MEL-5 melanoma.
The subject of assay [8] is UACC-62 melanoma.
The test system of assay [9] is LOX IMVI melanoma.
The subject of assay [10] is SK-MEL-28 melanoma.
Assay [11] deals with SK-MEL-2 melanoma.
In assay [12] the test system is EKVX NSCLC.
The subject of assay [13] is SN12C renal.
The test system of assay [14] is UO-31 renal.
The subject of assay [15] is TK-10 renal.
The test system of assay [16] is ACHN renal.
Assay [17] deals with CAKI-1 renal.
Assay [18] has as its system CCRF-CEM leukemia.
Assay [19] deals with MOLT-4 leukemia.

For the molecule `Clc1nc(Nc2ccccc2)nc(Nc2ccccc2)n1`, the growth is 100% in assay [1]; 116% in assay [2]; 105% in assay [3]; 104% in assay [4]; 110% in [5]; 99.5% in assay [6]. Further, the growth in [7] is 99.8%; in assay [8] it was 96.3%; in assay [9], 94.1%; in [10] it was 112%; in assay [11] it was 106%; in assay [12], 106%. Besides, the growth in assay [13] was 95.9%; in assay [14] it was -80.6% (active); in assay [15], 122%; in assay [16], 98.9%; in assay [17], 86.5%; in assay [18], 91.7%. In addition, the growth in assay [19] is 86.3%.
For the molecule `N#Cc1cc(-c2nc3ccccc3s2)c(=O)n(NS(=O)(=O)c2ccc(Cl)cc2)c1N`, the growth in assay [1] was 103%; in assay [2], 109%; in assay [3], 63.1%; in [4], 102%; in [5], 102%; in assay [6], 98.5%. Moreover, the growth in assay [7] was 99.5%; in assay [8], 88.2%; in assay [9], 97%; in [10] it was 111%; in [11] it was 102%; in [12], 100%. Further, the growth in [13] is 97.8%; in assay [14] it was 70.4%; in assay [15], 139%; in assay [16], 95.5%; in [17], 80.5%; in assay [18] it was 107%. For the same molecule, in [19], the growth is 107%.
`COc1cccc(NC(=O)c2cccc(-c3cc(=O)c4c(OC)c(OC)c(OC)cc4o3)c2)c1`: the growth in assay [1] was 54.7%; in assay [2] it was 50.8%; in assay [3] it was 89.8%; in assay [4], 82.5%; in assay [5] it was 62.1%; in [6], 57.1%. The growth in assay [7] is 63.9%; in [8], 62.1%; in assay [9], 49.9%; in assay [10], 73.4%; in assay [11], 75.7%; in assay [12], 81.3%. The growth is 62.3% in assay [13]; 31.6% in [14]; 78.8% in assay [15]; 62.5% in assay [16]; 74.7% in assay [17]; 40.5% in [18]. Further, the growth in assay [19] is 48.5%.
With `COC(=O)N[C@H]1CCc2cc(OC)c(OC)c(OC)c2-c2ccc(SC)c(=O)cc21`, the growth in assay [1] is 9.48% (active); in assay [2] it was 2.35% (active); in assay [3], 32.4%; in assay [4], 31.1%; in assay [5] it was 12.8%; in assay [6] it was 22.4%. Further, the growth is -42.9% (active) in assay [7]; 34.9% in assay [8]; 15.7% in assay [9]; 56.9% in assay [10]; 12.5% in assay [11]; 32.2% in [12]. The growth in [13] is 23.9%; in assay [14], 44.5%; in [15], 47%; in [16], 24.9%; in [17], 17%; in [18] it was 15.6%. In assay [19], the growth is 9.69% (active).
With `O=C1Nc2cc(-c3ccncc3)ccc2/C1=C/c1ccc[nH]1`, the growth in assay [1] was 72.3%; in assay [2], 88.8%; in [3] it was 89.3%; in [4], 97%; in assay [5] it was 91.7%; in assay [6], 88.1%. The growth is 77.9% in [7]; 111% in assay [8]; 98.8% in assay [9]; 69.6% in assay [10]; 106% in assay [11]; 46.9% in [12]. Further, the growth in assay [13] is 99.5%; in assay [14] it was 73.7%; in assay [15] it was 95.7%; in [16], 54%; in [17], 87.9%; in assay [18], 104%. Also, the growth in assay [19] was 96.4%.
For `C=C(C)[C@@H]1CC[C@]2(C(=O)NCC(=O)OC)CC[C@]3(C)[C@H](CC[C@@H]4[C@@]5(C)Cc6c([nH]c7ccccc67)C(C)(C)[C@@H]5CC[C@]43C)[C@@H]12`, the growth was 81.9% in [1]; 60.8% in [2]; 114% in [3]; 82.5% in assay [4]; 58.9% in [5]; 49.1% in [6]. For the same molecule, the growth in assay [7] was 81.7%; in [8], 76.6%; in [9], 70.7%; in assay [10] it was 95%; in assay [11] it was 78.2%; in assay [12], 71.5%. Besides, the growth was 70.9% in assay [13]; 65.1% in assay [14]; 89.3% in assay [15]; 60.5% in [16]; 58.6% in [17]; 57.2% in assay [18]. The growth in [19] was 40.9%.
As for `C=C1C(=O)O[C@H]2[C@H]1CC/C(COC(=O)NCCc1c[nH]c3ccc(Cl)cc13)=C\CC[C@@]1(C)O[C@@H]21`, the growth in [1] is -66.6% (active); in [2], -73.6% (active); in assay [3], -54.6% (active); in [4] it was 32.4%; in assay [5], -41.4% (active); in assay [6], 1.04% (active). Also, the growth is -15.2% (active) in [7]; -51.7% (active) in assay [8]; -82.4% (active) in assay [9]; -71.9% (active) in assay [10]; -3.3% (active) in [11]; -85.8% (active) in assay [12]. The growth in [13] is -70.1% (active); in assay [14], -99.7% (active); in [15] it was -97.2% (active); in assay [16], -100% (active); in [17], -100% (active); in [18], -18.3% (active). Also, in assay [19], the growth is -6.88% (active).
`COc1ccc(C(=O)/C=C/c2ccc(OCc3ccccc3)c(OC)c2)cc1OC`: the growth in assay [1] is 45.8%; in assay [2], 10.6%; in [3] it was 34.1%; in assay [4], 87.1%; in assay [5], 10.1%; in assay [6], 46%. Also, the growth is 66.1% in [7]; 70.8% in [8]; 34.3% in [9]; 89.6% in assay [10]; 83.5% in [11]; 54.7% in assay [12]. Also, the growth is 61.1% in [13]; 43.8% in assay [14]; 48.4% in assay [15]; 79.8% in assay [16]; 55.5% in assay [17]; 17.4% in assay [18]. In [19], the growth was 44.8%.
Regarding `COc1cc2nc(-c3ccc(C(F)(F)F)cc3)cc(OCCN3CCCC3)c2cc1OC`, the growth in assay [1] is 67.3%; in [2] it was 66.4%; in [3], 71.6%; in [4], 88.7%; in assay [5], 76.8%; in assay [6], 73.8%. For the same molecule, the growth is 84.4% in assay [7]; 93.3% in assay [8]; 27% in assay [9]; 78.6% in assay [10]; 105% in assay [11]; 68.8% in assay [12]. The growth in [13] was 72.2%; in assay [14] it was 54.2%; in [15] it was 92.9%; in assay [16], 84.1%; in assay [17], 68.7%; in assay [18], 77.8%. In [19], the growth was 74.2%.
For `CC(=O)[C@@H]1CC[C@]2(C(N)=O)CC[C@]3(C)[C@H](CC[C@@H]4[C@@]5(C)CCC(=O)C(C)(C)[C@@H]5CC[C@]43C)[C@@H]12`, the growth is 103% in assay [1]; 95.9% in assay [2]; 89% in assay [3]; 102% in assay [4]; 103% in assay [5]; 78.5% in [6]. Further, the growth in assay [7] was 101%; in assay [8], 84.5%; in [9], 99.2%; in assay [10], 100%; in assay [11] it was 100%; in [12], 90.1%. For the same molecule, the growth in [13] was 102%; in assay [14], 98.7%; in assay [15], 107%; in assay [16] it was 97.1%; in assay [17], 89.6%; in [18] it was 99%. For the same molecule, the growth in assay [19] was 92.5%.
Turning to `CC(=O)c1cccc(NS(=O)(=O)c2cccc(C(=O)Nc3ccc(Br)cc3)c2)c1`, the growth in [1] is 62.8% [25 µM]; in [2] it was 78.4% [25 µM]; in [3], 70.5% [25 µM]; in [4] it was 53.9% [25 µM]; in [5], 62.7% [25 µM]; in assay [6], 48.8% [25 µM]. Also, the growth in [7] is -13.7% [25 µM] (active); in assay [8] it was 38.9% [25 µM]; in [9], 50.5% [25 µM]; in assay [10], 71.3% [25 µM]; in assay [11], 50.6% [25 µM]; in assay [12], 27.1% [25 µM]. Besides, the growth in assay [13] was 58% [25 µM]; in assay [14], 41% [25 µM]; in assay [15], 80.7% [25 µM]; in assay [16], 61.5% [25 µM]; in assay [17], 39.6% [25 µM]; in assay [18], 47.7% [25 µM]. Besides, the growth in assay [19] is 38.7% [25 µM].
For `COc1ccccc1C(C[N+](=O)[O-])c1c(-c2ccccc2)[nH]c2cc(C)ccc12` (stereo unspecified), the growth was 44% in assay [1]; 35.8% in assay [2]; 42.7% in assay [3]; 81% in assay [4]; 83.9% in assay [5]; 69.5% in assay [6]. Besides, the growth is 74.9% in assay [7]; 43.8% in [8]; 70.1% in [9]; 78.9% in assay [10]; 62.8% in [11]; 71.7% in assay [12]. The growth in [13] is 77.9%; in assay [14] it was 57.2%; in [15], 118%; in assay [16], 73.4%; in assay [17] it was 38.1%; in assay [18], 54.4%. Besides, the growth in [19] was 53%.
Turning to `NC(=S)N/N=C/c1ccc(OC(=O)COc2cc(Cl)c(Cl)cc2Cl)cn1`, the growth in assay [1] was 81%; in assay [2] it was 70.7%; in [3], 98.8%; in assay [4], 91.6%; in assay [5] it was 54%; in [6] it was 59.8%. In addition, the growth in assay [7] is 21.8%; in [8], 39.7%; in assay [9], 25.1%; in assay [10] it was 89%; in [11] it was 59.1%; in assay [12], 106%. In addition, the growth is 43.9% in [13]; 22.1% in assay [14]; 92.5% in [15]; 18.4% in assay [16]; 36.4% in [17]; 40.7% in [18]. For the same molecule, the growth in assay [19] is 31.3%.
Regarding `O=C(N=Nc1c(O)[nH]c2ccc(F)cc12)c1cc2ccccc2[nH]1`, the growth in assay [1] is 96%; in [2] it was 109%; in [3] it was 99.6%; in [4] it was 97.7%; in [5], 94.7%; in assay [6], 103%. Besides, the growth was 99.7% in assay [7]; 96.1% in assay [8]; 97.3% in assay [9]; 110% in assay [10]; 91% in assay [11]; 89% in assay [12]. For the same molecule, the growth in assay [13] is 91.2%; in assay [14] it was 76.2%; in [15], 106%; in [16] it was 100%; in assay [17] it was 80.7%; in [18], 99.5%. Also, the growth in assay [19] was 99.2%.

Source of the values: PubChem BioAssay (NCI).
